Source: PubChem (several laboratories)
This is a sample that favours compounds with a hit; in the whole collection about 4.7% have one here.
tim10-1 inh: inhibits growth of tim10-1 mutant yeast. inhibition, % at 20 µM. hit rate 2.2% among 330,000. AID 463190. S. cerevisiae tim10-1 ts strain growth, BacTiter-Glo, 24 h;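 active means inhibition of at least 40%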;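 further: mutant grown at 25 °C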
SKKanGAS inh: blocks kanamycin growth of S. pyogenes SKKanGAS strain; inhibition, % at 7.5 µM; AID 1662; hit rate 1.3% among 300,000; BacTiter-Glo, 6 h;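 active means mean replicate score, as percent of positive control median, at least 50; inconclusive means mean below 50 but one replicate at or above 50; inactive means mean and every replicate below 50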;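 further: strain carries kanamycin resistance gene driven by streptokinase promoter and grows in 40 µg/ml kanamycin; loss of luminescence reflects streptokinase promoter inhibition or plain growth inhibition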
TIM10 inh: TIM10 yeast growth inhibition; S. cerevisiae TIM10 strain growth, BacTiter-Glo luminescence, 24 h; inhibition, % at 10 µM; hit rate 1.4% among 330,000; AID 463195;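 active means inhibition of 40% or more at the single tested concentration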;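 further: wild-type TIM10 isogenic control strain grown at permissive 25 °C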
PfHsp90 yeast 2: growth inhibition of yeast expressing Plasmodium Hsp90 | S. cerevisiae expressing PfHsp90, BacTiter-Glo ATP, 48 h; yeast lacking PDR1 and PDR3 efflux regulators | inhibition, % at 9.4 µM | hit rate 0.32% among 310,000;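 active means every replicate shows inhibition above about 80%, whatever the replicate mean, limit read from the data; inconclusive means mean inhibition reaches the set limit but some replicate falls short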
tim23-1 inh: inhibits growth of tim23-1 mutant yeast | S. cerevisiae tim23-1 growth, BacTiter-Glo luminescence, 24 h | inhibition, % at 20 µM | hit rate 1.3% among 330,000;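 active means growth inhibition of the mutant yeast at or above 50%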;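 further: temperature-sensitive mutant grown at 25 °C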
Calb FLC: affects C. albicans growth with fluconazole; C. albicans CaCi-2 (fluconazole-resistant clinical isolate) + fluconazole, Alamar Blue growth, 48 h; growth inhibition, % (test concentration not listed); hit rate 0.57% among 300,000; AID 1979;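 active means growth inhibition above about 58% in most replicates, limit read from the data, passing the limit was not always enough; inconclusive means exactly half the replicates above a set limit; inactive means most replicates below a set limit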;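 further: all wells also contain fluconazole at 8 µg/ml as a sub-toxic cotreatment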
tim10-1 conf: tim10-1 yeast growth inhibition, confirmed | hit rate 56% among 7,400 | S. cerevisiae tim10-1 ts strain growth, BacTiter-Glo, 24 h | inhibition, % at 20 µM | shares compounds with tim10-1 inh;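 active means inhibition of yeast growth at or above a set limit in either of two repeat tests at 20 µM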;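 further: tim10-1 mutant grown at permissive 25 °C to find synthetic lethal compounds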
tim10 confirm: TIM10 yeast growth inhibition, confirmed. shares compounds with TIM10 inh. S. cerevisiae tim10 strain growth, BacTiter-Glo luminescence, 24 h. inhibition, % at 10 µM. hit rate 63% among 4,600;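 active means inhibition of yeast growth at or above a set limit in either of two replicates at 10 µM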; further: this counterscreen used the strain with wild-type TIM10
Hits are given with their value.

O=C(O)/C=C/c1cn(-c2ccccc2)nc1-c1ccccc1 was read as tim10-1 inh inactive, SKKanGAS inh inactive, TIM10 inh inactive, PfHsp90 yeast 2 inactive, tim23-1 inh inactive and Calb FLC inactive.
`CCCN(CCC)C(=S)NC(=O)c1ccc(Cl)cc1Cl` gave tim10-1 inh 54, SKKanGAS inh inactive, TIM10 inh 40, PfHsp90 yeast 2 inactive, tim23-1 inh inactive, Calb FLC inactive, tim10-1 conf inactive and tim10 confirm 37.
Screening Cc1ccc(Cl)cc1N1CCN(Cc2nc3c(c(=O)[nH]c(=O)n3C)n2CCc2ccccc2)CC1 returned tim10-1 inh inactive, SKKanGAS inh inactive, TIM10 inh inactive, PfHsp90 yeast 2 inactive, tim23-1 inh inactive and Calb FLC inactive.
`CCOC(=O)c1ccc(NC(=O)c2nc[nH]c2C(=O)NCCCCNC(=O)c2[nH]cnc2C(=O)Nc2ccc(C(=O)OCC)cc2)cc1` gave tim10-1 inh inactive, TIM10 inh inactive, PfHsp90 yeast 2 inactive and tim23-1 inh inactive.
Screening Cc1c(Cl)cnc(NC(=O)COC(=O)c2ccc([N+](=O)[O-])s2)c1Cl returned tim10-1 inh 49, SKKanGAS inh inactive, TIM10 inh 66, PfHsp90 yeast 2 inactive, tim23-1 inh inactive, Calb FLC inactive, tim10-1 conf inactive and tim10 confirm 82.
For Clc1cnc(N/N=C/c2cccs2)c(Cl)c1 the results were tim10-1 inh inactive, SKKanGAS inh inactive, TIM10 inh inactive, PfHsp90 yeast 2 inactive, tim23-1 inh inactive and Calb FLC inactive.
Screening CCn1c2c(c3cc(Br)ccc31)CCC/C2=N\O returned tim10-1 inh 65.6, SKKanGAS inh inactive, TIM10 inh 53.9, PfHsp90 yeast 2 inactive, tim23-1 inh inactive, Calb FLC inactive, tim10-1 conf 39.3 and tim10 confirm 33.9.
`CC(C)(C)NC(=S)NC(=O)C12CCC3CC(CC(C3)C1)C2` gave tim10-1 inh 44, SKKanGAS inh inactive, TIM10 inh 49, PfHsp90 yeast 2 inactive, tim23-1 inh inactive, Calb FLC inactive, tim10-1 conf 32 and tim10 confirm 36.
CS(=O)(=O)c1cccc(C(=O)N(CCc2ccccc2)Cc2cccs2)c1 was read as tim10-1 inh inactive, SKKanGAS inh inactive, TIM10 inh inactive, PfHsp90 yeast 2 inactive, tim23-1 inh inactive and Calb FLC inactive.
Screening S=c1[nH]nc(-c2ccc(Br)cc2)n1Cc1ccccc1 returned tim10-1 inh 42.4, SKKanGAS inh inactive, TIM10 inh 46.4, PfHsp90 yeast 2 inactive, tim23-1 inh inactive, Calb FLC inactive, tim10-1 conf inactive and tim10 confirm 45.0.
CN(C)CCCN1c2ccccc2Sc2ccc(Cl)cc21 was read as tim10-1 inh inactive, SKKanGAS inh inactive, TIM10 inh inactive, PfHsp90 yeast 2 inactive and tim23-1 inh inactive.
Screening O=[N+]([O-])c1nn(-c2ccc3c(c2)OCCO3)n(O)c1=NC1CCCC1 returned tim10-1 inh 55.2, SKKanGAS inh inactive, TIM10 inh 58.2, tim23-1 inh inactive, Calb FLC inactive, tim10-1 conf 47.1 and tim10 confirm 41.4.
For COc1ccc(C(=O)Cn2c(C)nc([N+](=O)[O-])c2Br)cc1 the results were tim10-1 inh inactive, SKKanGAS inh inactive, TIM10 inh inactive, PfHsp90 yeast 2 inactive, tim23-1 inh inactive and Calb FLC inactive.
CSc1cccc(NC(=O)/C=C/c2ccc(Cl)cc2)c1 was read as tim10-1 inh inactive, SKKanGAS inh inactive, TIM10 inh inactive, PfHsp90 yeast 2 inactive, tim23-1 inh inactive and Calb FLC inactive.
For O=[N+]([O-])c1ccc(N=NN(CCO)CCO)cc1 the results were tim10-1 inh inactive, SKKanGAS inh inactive, TIM10 inh inactive, PfHsp90 yeast 2 inactive, tim23-1 inh inactive and Calb FLC inactive.
O=[N+]([O-])c1cc(CN2CCCC2)c2cccnc2c1O was read as PfHsp90 yeast 2 inactive.
For Cc1ccc2nc(-c3ccc4c(c3)NC(=O)CO4)cn2c1 the results were tim10-1 inh inactive, SKKanGAS inh inactive, TIM10 inh 45.5, PfHsp90 yeast 2 inactive, tim23-1 inh inactive, Calb FLC inactive and tim10 confirm 44.7.
CC(C1CC1)N(Cc1ccccc1)C(=S)Nc1ccccc1 (stereo not given) was read as tim10-1 inh 42, SKKanGAS inh inactive, TIM10 inh 42, PfHsp90 yeast 2 inactive, tim23-1 inh inactive, Calb FLC inactive, tim10-1 conf inactive and tim10 confirm 40.
For N/C(=N\OC(=O)CC1CCCCC1)c1ccc(Cl)cc1 the results were tim10-1 inh 42, SKKanGAS inh inactive, TIM10 inh 44, tim23-1 inh inactive, Calb FLC inactive, tim10-1 conf 57 and tim10 confirm 34.
Screening N#C/C(=C/c1ccc2c(c1)OCO2)C(=O)NCCc1c[nH]c2ccccc12 returned tim10-1 inh 63, SKKanGAS inh inactive, TIM10 inh 63, PfHsp90 yeast 2 inactive, tim23-1 inh inactive, Calb FLC inactive, tim10-1 conf 58 and tim10 confirm 56.
Screening Cc1cc(F)ccc1S(=O)(=O)N1CCCOC1CNC(=O)C(=O)NCc1ccncc1 (stereo not given) returned tim10-1 inh inactive, SKKanGAS inh inactive, TIM10 inh inactive, PfHsp90 yeast 2 inactive, tim23-1 inh inactive and Calb FLC inactive.
Cc1ccc(C(=O)OCN2C(=O)c3ccccc3C2=O)o1 was read as tim10-1 inh inactive, SKKanGAS inh inactive, TIM10 inh inactive, PfHsp90 yeast 2 inactive, tim23-1 inh inactive and Calb FLC inactive.
`CCOP(=O)(OCC)/C(=N/OC(=O)c1ccc(Cl)cc1Cl)C(N)=O` gave tim10-1 inh inactive, SKKanGAS inh inactive, TIM10 inh inactive, PfHsp90 yeast 2 inactive, tim23-1 inh inactive and Calb FLC inactive.
For Cn1cc(Br)c(NC(=O)/C=C/C(=O)O)n1 the results were tim10-1 inh inactive, SKKanGAS inh inactive, TIM10 inh 65.9, PfHsp90 yeast 2 inactive, tim23-1 inh inactive, Calb FLC inactive and tim10 confirm inactive.
`CCOc1ccc(Nc2cc(C)nc(-n3nc(C)cc3C)n2)cc1` gave tim10-1 inh 44, SKKanGAS inh 87, TIM10 inh 42, PfHsp90 yeast 2 inactive, tim23-1 inh inactive, Calb FLC inactive, tim10-1 conf inactive and tim10 confirm inactive.
Cc1ccc(Nc2nnc(SCC(=O)c3ccc(Br)s3)s2)c(C)c1 was read as tim10-1 inh 43.4, SKKanGAS inh inactive, TIM10 inh 46.1, PfHsp90 yeast 2 inactive, tim23-1 inh inactive, Calb FLC inactive, tim10-1 conf 34.3 and tim10 confirm inactive.
